In PubChem BioAssay (EPA / NIEHS):
The source made the active and inactive calls. Rule for the calls: active = hit-call score of the fitted dose curve at least 0.9, where 1 is the maximum; inactive = score below 0.9.

How the values were obtained:
[1] = ATG_M_61_CIS: Attagene CIS-FACTORIAL HepG2 Assay for M61 Transcription Factor (Internal Marker) (AID 2282937); details: HepG2 Attagene CIS-FACTORIAL M61 internal marker reporter; actives raise or lower the signal
Summary of the method: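 Using transiently transfected HepG2 liver cells, reporter transcript levels were assessed 24 h post-dosing by RT-PCR and capillary electrophoresis. Changes in either direction were fitted relative to DMSO controls.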

[2] = ATG_EGR_CIS: Attagene CIS-FACTORIAL HepG2 Assay for human Early Growth Response 1 (EGR1) (AID 2282938); details: HepG2 Attagene CIS-FACTORIAL EGR reporter mRNA; actives raise or lower the signal
Summary of the method: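 Fluorescent capillary-electrophoresis signal of reporter cDNA fragments serves as read-out. HepG2 cells bear transiently transfected cis-promoter reporter units and are exposed 24 h; gain- or loss-of-signal is fitted against DMSO.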

[3] = ATG_M_19_CIS: Attagene CIS-FACTORIAL HepG2 Assay for M19 Transcription Factor (Internal Marker) (AID 2282939); details: HepG2 Attagene CIS-FACTORIAL M19 internal marker reporter; actives raise or lower the signal
Summary of the method: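 HepG2, MRTU transient transfection, 24 h dosing. Total RNA → RT-PCR → 6-FAM primer extension → HpaI digest → CE fluorescence. Bidirectional curve fit, DMSO negative control.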

[4] = ATG_ERE_CIS: Attagene CIS-FACTORIAL HepG2 Assay for Estrogen Response Element (ERE) (AID 2282940); details: HepG2 ERE cis-reporter, Attagene RNA transcript; actives raise or lower the signal
Summary of the method: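 After a 24 h chemical treatment, RNA from reporter-transfected HepG2 cells is reverse-transcribed, PCR-amplified and fluorescently labelled. Fragments separated by capillary electrophoresis give reporter signal; DMSO serves as negative control.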

[5] = ATG_Ets_CIS: Attagene CIS-FACTORIAL HepG2 Assay for human Erythroblast Transformation Specific (ETS) (AID 2282941); details: HepG2 ETS cis-reporter transcription, actives raise or lower the signal
Summary of the method: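 Steps: transfect HepG2 with multiple reporter units; treat compound 24 h; isolate RNA, DNase-treat, reverse-transcribe; PCR-amplify, label with 6-FAM, digest with HpaI; separate by capillary electrophoresis. Activity fitted both directions versus DMSO.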

[6] = target: Hepatocyte nuclear factor 3-beta (Homo sapiens) (UniProt Q9Y261); test: ATG_FoxA2_CIS: Attagene CIS-FACTORIAL HepG2 Assay for human Forkhead box A2 (FOXA2) (AID 2282942); details: HepG2 cis-reporter transcription factor activity, 24 h; actives raise or lower the signal
Summary of the method: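 Fluorescence signal of reporter cDNA fragments, separated by capillary electrophoresis, reflects endogenous transcription factor activity in transfected HepG2 after 24 h. Both increases and decreases fitted against DMSO.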

[7] = ATG_FoxO_CIS: Attagene CIS-FACTORIAL HepG2 Assay for human Forkhead box O (FoxO) (AID 2282943); details: HepG2 Attagene cis-reporter, FoxO element, mRNA; actives raise or lower the signal
Summary of the method: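 Human hepatoma HepG2 cells carry transiently introduced reporter transcription units controlled by cis promoter elements. Chemical treatment lasted 24 h, and mRNA signal was compared with DMSO.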

[8] = ATG_GATA_CIS: Attagene CIS-FACTORIAL HepG2 Assay for human GATA Binding Protein (AID 2282944); details: HepG2 GATA cis-element reporter, Attagene multiplex mRNA; actives raise or lower the signal
Summary of the method: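 Cells: HepG2, transiently transfected with cis-regulated reporter transcription units. Exposure: 24 h. Detection: RT-PCR plus capillary electrophoresis of FAM-labeled fragments. Analysis: bidirectional, DMSO as baseline.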

[9] = ATG_GLI_CIS: Attagene CIS-FACTORIAL HepG2 Assay for human Zinc Finger Protein GLI1 (AID 2282945); details: HepG2, Attagene cis-factorial reporter mRNA, GLI element; actives raise or lower the signal
Summary of the method: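 Bidirectional curve fits relative to DMSO, using reporter mRNA levels from RT-PCR plus capillary electrophoresis. Cells were HepG2 transiently carrying cis-regulated reporter constructs, harvested 24 h after dosing.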

Measured: AC50

Chain of Hepatocyte nuclear factor 3-beta (Homo sapiens) (Q9Y261 whole entry, looked up, the tested form may be a part): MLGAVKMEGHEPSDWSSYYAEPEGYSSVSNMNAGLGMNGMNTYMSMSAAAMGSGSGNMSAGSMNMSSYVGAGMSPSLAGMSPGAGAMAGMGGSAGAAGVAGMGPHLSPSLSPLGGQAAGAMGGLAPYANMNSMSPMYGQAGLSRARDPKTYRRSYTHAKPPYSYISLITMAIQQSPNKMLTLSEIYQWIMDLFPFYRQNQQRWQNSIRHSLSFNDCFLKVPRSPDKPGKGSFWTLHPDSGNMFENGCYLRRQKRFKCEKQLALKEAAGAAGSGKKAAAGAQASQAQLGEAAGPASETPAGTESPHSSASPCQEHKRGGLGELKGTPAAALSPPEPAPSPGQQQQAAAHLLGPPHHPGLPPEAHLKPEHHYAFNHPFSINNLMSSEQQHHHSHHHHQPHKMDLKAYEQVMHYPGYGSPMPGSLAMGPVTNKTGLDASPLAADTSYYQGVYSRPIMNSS

COCC(C)N (stereo not drawn)
inactive: all assays above

C1=Cc2ccccc2C1
active: [4] 44.3 µM
inactive: all other assays above

CCN(CC)c1ccc(C(=O)c2ccccc2C(=O)O)c(O)c1
not listed: [5] | [8]
inactive: all other assays above

CC(C)(C)c1n[nH]c(=O)n(N)c1=O
not listed: [6]
inactive: all other assays above

C=C1[C@H]2CC[C@@H]3[C@H]2C(C)(C)CCC[C@]13C
not listed: [6]
inactive: all other assays above

NC(=O)OCC(COC(N)=O)c1ccccc1
not listed: [2]
inactive: all other assays above

C=CC(=O)OCCOC(=O)C=C
active: [2] 27.4 µM | [5] 27.2 µM
inactive: all other assays above

CC(C)=CCCC(C)C=O (stereo not drawn)
inactive: all assays above

O=C1CCCN1CCO
not listed: [8]
inactive: all other assays above

O=[N+]([O-])c1ccc(CO)cc1
not listed: [8]
inactive: all other assays above

O=C1CCCCCCCCCCCCCCCO1
inactive: all assays above

O=S(=O)(Oc1ccc(Cl)cc1Cl)c1ccccc1
active: [4] 7.97 µM
inactive: all other assays above

O=C(O)CCCC[C@@H]1SC[C@@H]2NC(=O)N[C@@H]21
inactive: all assays above

Nc1ccc(Oc2ccc(N)c(N)c2)cc1
inactive: all assays above

O=CC1CC1
not listed: [2] | [6]
inactive: all other assays above

O=C(O)CC(C(=O)O)C(CC(=O)O)C(=O)O (stereo not drawn)
not listed: [2]
inactive: all other assays above

CCCCCCC1(C)CCC(=O)O1 (stereo not drawn)
inactive: all assays above

CNC(=S)NN
not listed: [5]
inactive: all other assays above

O=C1c2cccc(O)c2C(=O)c2c(O)cc(CO)cc21
active: [4] 4.22 µM
inactive: all other assays above

CCCCC(CC)CCC(CC(C)C)OS(=O)(=O)O (stereo not drawn)
not listed: [5]
inactive: all other assays above
